NPC1 prom act = activators of NPC1 promoter | Huh7 NPC1 promoter luciferase reporter, 24 h | Potency, µM (doses to about 9.22 µM), usual class: activators | hit rate 2.4% among 320,000 | AID 485313; also: nearly all actives have a fitted effect of over 60% in size
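Luciferase expression driven by the NPC1 promoter was measured in stably transfected Huh7 cells after a 24 h compound incubation, using a luciferase reagent and a luminescence read.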
ELG1 genotox = genotoxicity induction in ELG1-luciferase HEK293T cells; HEK293T ELG1-luciferase reporter, luminescence, 16 h; Potency, µM (titrated, usually from 46 µM), actives largely listed as activators; hit rate 1.3% among 330,000; AID 504466; also: nearly all actives have a fitted effect of over 60% in size
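Genotoxic stress is detected as increased luminescence from luciferase-tagged ELG1 in HEK293T cells, measured with ONE-Glo after a 16 hr treatment at 37 °C.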
FLuc counter = firefly luciferase modulation, counter-screen for miR-21 project; P08659; purified FLuc, Km substrates, luminescence inhibition; Potency, µM (series often up to 57.5 µM), most hits filed as inhibitors; hit rate 6.9% among 360,000; AID 588342; also: nearly all actives have a fitted effect of over 55% in size
Target sequence (P08659 whole entry, looked up): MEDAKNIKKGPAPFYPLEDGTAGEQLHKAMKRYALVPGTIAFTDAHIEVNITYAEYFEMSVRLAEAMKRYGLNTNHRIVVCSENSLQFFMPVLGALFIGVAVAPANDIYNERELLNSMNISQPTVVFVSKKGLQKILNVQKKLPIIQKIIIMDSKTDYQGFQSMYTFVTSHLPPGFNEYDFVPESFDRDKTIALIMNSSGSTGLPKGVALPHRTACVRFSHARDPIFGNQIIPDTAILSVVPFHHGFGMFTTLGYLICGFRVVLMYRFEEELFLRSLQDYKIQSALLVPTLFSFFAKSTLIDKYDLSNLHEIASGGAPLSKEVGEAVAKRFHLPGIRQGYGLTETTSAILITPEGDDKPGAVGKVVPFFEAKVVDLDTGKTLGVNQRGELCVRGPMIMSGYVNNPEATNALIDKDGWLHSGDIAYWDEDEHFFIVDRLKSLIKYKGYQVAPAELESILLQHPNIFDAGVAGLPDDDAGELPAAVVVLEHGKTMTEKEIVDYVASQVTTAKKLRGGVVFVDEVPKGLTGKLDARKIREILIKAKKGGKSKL
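Biochemical qHTS of compounds, final roughly 60 µM downward over six points, against 10 nM purified firefly luciferase using Km concentrations of substrates (10 uM D-luciferin, 10 uM ATP) in Tris acetate pH 7.5 buffer; luminescence output.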
Rab9 promoter act = activates the Rab9 promoter | Huh7 Rab9 promoter-luciferase reporter, luminescence, 24 h | Potency, µM (titrated, usually from 9.22 µM), usual class: activators | hit rate 2.8% among 320,000 | AID 485297; also: nearly all actives have a fitted effect of over 60% in size
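Rab9 promoter-driven luciferase in stably transfected Huh7 cells; 1500 cells/well rested 2 h, exposed to compound in DMSO for 24 h at 37 °C, 5% CO2. Luminescence read 10 min after adding luciferase reagent at ambient temperature.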
SMN2 splice enh = SMN2 splice variant enhancement | HEK293 SMN2-luciferase splicing reporter, luminescence, 30-36 h | Potency, µM (highest dose often 46.1 µM), actives largely listed as activators | hit rate 2.8% among 210,000; also: nearly all actives have a fitted effect of over 55% in size
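qHTS luciferase splicing reporter: luminescence rises when SMN2 exon 7 is included in transfected HEK293 cells. Compound exposure lasted 30-36 h at 37C, with 4.5 mM final sodium butyrate as control, followed by a ONE-Glo read.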
Hits are given with their value; . = inactive; ? = inconclusive; / = no result shown; [ ] = another dose, or the depositor's remark. In the library only some 7.5% were active in any assay of this set; here they are far more common. Calls follow the shape of the dose curve; as a rule, active = well fitted curve in the direction sought with a large enough effect; inconclusive = small, poorly fitted or top-dose-only effect, or another doubt; inactive = no such curve, though single readings can be large; an effect the other way counts as inactive or inconclusive.

SMILES	NPC1 prom act	ELG1 genotox	FLuc counter	Rab9 promoter act	SMN2 splice enh
CC1CCC(NC(=O)CN(C)S(=O)(=O)c2cccc3cccnc23)CC1 (configuration not stated)	.	.	.	.	/
Cc1cc(C)n2nc(C(=O)Nc3ccc4c(c3)OCO4)cc2n1	1.3µM	2.1µM	4.8µM	3.2µM	7.9µM
O=C1OC[C@H]2CCCN2C(=O)[C@@H](CC(=O)N(CCO)Cc2ccccc2)C/C=C\C[C@@H]1Cc1ccc(F)cc1	/	.	/	/	/
O=[N+]([O-])c1cccc(-c2ccc(CN3CCCCC3)o2)c1	.	.	.	.	/
CC1=NN(c2ccccc2)C(=O)[C@@H]1N=Nc1ccc(S(N)(=O)=O)cc1	/	/	/	/	.[9.22 µM]
COc1ccc(-n2nc([N+](=O)[O-])c(=NCc3ccc4c(c3)OCO4)n2O)cc1	2.24µM	?	?	?	?
CCc1ccc(Nc2nc(C)cc(C)n2)cc1	?	?	12µM	5µM	/
COc1ccc(S(=O)(=O)CCC(=O)NC2CCCCC2)cc1	.	.	.	.	.
Cc1ccc(NC(=O)C(=O)c2ccc(C)cc2)cc1	0.63µM	4.6µM	1.9µM	2.8µM	/
N#C/C(=C\c1ccc2c(c1)OCO2)C(N)=S	.	.	.	.	/
Nc1c(C(=O)N2CCCCC2)sc2nc3c(cc12)CCCC3	2.5µM	6.5µM	6.7µM	2.8µM	/
COc1cc(/C=N/Nc2ccccc2)ccc1OC(=O)c1cccs1	.	?	21.3µM	.	?
C/C(=N/Nc1nc(-c2ccc(Cl)cc2)cs1)c1cccs1	.	.	15µM	?	?
CCCC(=O)Nc1ccc(NC(=O)c2ccccc2Cl)nc1	.	?	?	.	?
CCOC(=O)c1sc(NC(=O)CCN2CCC(C)CC2)c(C(=O)OCC)c1C	.	.	.	.	.
CC(=O)c1sc(NC(=O)c2ccc(Cl)cc2)nc1C	3.16µM	?	?	1.41µM	/
Cc1ccc(-c2cc(-c3nnc(SCC(=O)NCC(C)C)n3N)c3ccccc3n2)cc1	.	.	17µM	.	.
Cc1ccc(N2NC(=O)/C(=C/c3ccc(-c4ccc(Cl)c(C(=O)O)c4)o3)C2=O)cc1C	.	.	17µM	.	/
COc1ccc2sc(NC(=O)NC(=O)c3c(Cl)cccc3Cl)nc2c1	.	.	19µM	.	/
COc1cccc(NC(=O)Nc2cc(Cl)ccc2C)c1	.	.	.	.	.
CC(=O)c1sc(NC(=O)c2cccc(C)c2)nc1C	3.16µM	5.17µM	6.75µM	2µM	14.1µM
CCOP(=O)(OCC)C(C)(C)NC(=O)Nc1ccc(Cl)c(Cl)c1	.	.	.	.	/
Cc1ccnc(NC(=O)COc2ccc(Cl)cc2)n1	.	?	24µM	.	/
O=c1c(N2CCN(c3cccc(C(F)(F)F)c3)CC2)csc2ccccc12	/	/	.	/	/
Cc1c(NC(=O)Oc2ccccc2)sc(=S)n1C	.	.	.	.	.
SMILES	NPC1 prom act	ELG1 genotox	FLuc counter	Rab9 promoter act	SMN2 splice enh
COc1cc2c(cc1OC)C(C1(O)CCCCC1)NCC2 (configuration not stated)	.	.	.	.	/
Cc1cc([N+](=O)[O-])ccc1NC(=O)Nc1ccc(F)cc1F	.	.	.	.	.
COCCn1c(C)cc(C(=O)CSc2ncn[nH]2)c1C	.	.	?	.	5.62µM
CC(=O)Nc1nnc(-c2ccc3c(c2)CCCC3)o1	?	?	12µM	4µM	?
CCOc1ccccc1C(=O)Nc1cccc(-c2ccc(N3CCOCC3)nn2)c1	?	?	1.5µM	4.5µM	/
Cc1csc(NC(=O)CCCc2cccs2)n1	.	.	?	.	.
O=C(COc1ccc2ccccc2c1Br)Nc1ncn[nH]1	.	?	13µM	.	.
CCCn1c(NCc2cccc(OC)c2O)nc2ccccc21	.	.	?	.	.
Cc1nn(-c2ccccc2)c(Cl)c1C(=O)Nc1nnc(C2CCCC2)s1	.	.	.	.	.
COc1ccc(S(=O)(=O)N2CCN(Cc3cccs3)CC2)cc1OC	/	.	/	/	/
C/C(=N/NC(=O)c1ccccn1)c1ccncc1	3.55µM	?	16.9µM	?	/
COc1cc(NC(=S)Nc2ccc3c(c2)OCCO3)cc(OC)c1OC	.	.	.	.	/
S=C(NCc1cccs1)NCC1CCCO1 (configuration not stated)	.	.	.	.	.
O=C(Nc1ccc(OC(=O)c2cccs2)cc1)c1ccco1	.	?	2.7µM	.	.
O=C(O)c1ccn(CSc2cc(Cl)ccc2Cl)n1	.	.	.	.	/
O=C(Nc1ccccn1)c1cccc(S(=O)(=O)N2CCCCC2)c1	.	.	.	.	.
Fc1ccccc1/C=N/n1cc(-c2ccccc2)[nH]c1=S	1.1µM	.	?	4µM	/
Cc1ccc(CNC(=O)CN2c3cccc4cccc(c34)S2(=O)=O)cc1	.	.	15µM	.	/
Cc1ccc(/C=N/Nc2ccc(C(=O)O)cc2)o1	0.708µM	?	6.75µM	0.398µM	10µM
Cc1csc(N/N=C/c2ccccn2)n1	.	12µM	2.1µM	0.45µM	3.5µM
O=C(Cc1ccc2cccnc2c1)c1ccc(O)cc1O	.	?	21µM	?	.
O=C(N/N=C/c1ccc[nH]1)c1sc2ccccc2c1Cl	.	.	7.6µM	.	.
CCC(=O)N(CCO)Cc1cc2ccc(C)c(C)c2[nH]c1=O	.	.	.	.	.
N#C/C(=N\Nc1ccc(Cl)cc1)C(N)=S	.	.	19µM	.	/
Cc1ccc(OCC(=O)N2CCCC(CO)(CCOc3ccccc3)C2)cc1 (configuration not stated)	.	.	.	.	/
SMILES	NPC1 prom act	ELG1 genotox	FLuc counter	Rab9 promoter act	SMN2 splice enh
CC(C)CNC(=O)CCc1nc(-c2ccccc2)no1	.	.	?	.	/
CC1CC1C(=O)N(C)CC(=O)Nc1ccc(Cl)c(C(F)(F)F)c1 (configuration not stated)	.	.	.	.	/
COc1ccc(C(=O)c2ccccc2)c(O)c1O	/	/	/	/	.
Clc1ccccc1/C=C\c1ccnc2ccccc12	/	/	/	/	.[9.22 µM]
O=C1NC(Cc2ccc(O)cc2)c2nc3ccc(Cl)cc3c(=O)n2-c2ccc(Cl)cc21 (configuration not stated)	/	.	/	/	/
O=c1c(N2CCc3ccccc3C2)csc2ccc(Br)cc12	/	/	9.53µM	/	/
Cc1ccc(/C=C/C(=O)c2ccc(C)cc2)cc1	.	?	1.35µM	.	.
CC(=O)Nc1ccc(OC(=O)c2ccc(Br)c([N+](=O)[O-])c2)cc1	.	?	.	.	.
CCn1c(=O)cc(OCC(=O)NCCCN2CC(C)CC(C)C2)c2ccccc21 (configuration not stated)	.	16µM	.	.	?
CCn1c(SCC(=O)Nc2ccc(OCc3ccccc3)cc2)nnc1-c1ccco1	.	.	15µM	.	.
CCCCOC(=O)c1ccc(NC(=O)c2cc(Cl)ccc2OC)cc1	.	?	.	.	.
O=C(Nc1ccccn1)c1ccc(Cl)c(S(=O)(=O)N2CCCCCC2)c1	.	.	21.3µM	?	/
CNC(=S)Nc1cccc(C(C)=O)c1	.	.	.	.	.
CC(C)OC(=O)CSc1nc(N)c(C#N)cc1C#N	.	?	.	?	.
